Data: PubChem BioAssay (NCI)
Compounds without any hit were thinned out: in the full panel of roughly 83,000, 20% have a hit.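 The endpoint reported here, percent growth, reads 100 for growth as untreated, 0 for no net growth and -100 for all cells dead.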 Values without a mark were called inactive. Calls of active or inactive are those of the source. How the source made its calls: active means growth percent below 10; inactive means the rest.

What was measured:
Assay in all cases: NCI-60 one-dose screen, 48 h (100 = growth as untreated, 0 = no growth, -100 = all killed)
Settings in all cases: 10 µM
NCI-H23 lung = tested on: NCI-H23 lung
NCI-H226 lung = tested on: NCI-H226 lung
NCI-H322M lung = tested on: NCI-H322M lung
HOP-62 NSCLC = tested on: HOP-62 NSCLC
NCI-H460 lung = tested on: NCI-H460 lung
HOP-92 NSCLC = tested on: HOP-92 NSCLC
NCI-H522 lung = tested on: NCI-H522 lung
A549/ATCC NSCLC = tested on: A549/ATCC NSCLC
786-0 renal = tested on: 786-0 renal
COLO 205 colon = tested on: COLO 205 colon

SMILES	growth (NCI-H23 lung)	growth (NCI-H226 lung)	growth (NCI-H322M lung)	growth (HOP-62 NSCLC)	growth (NCI-H460 lung)	growth (HOP-92 NSCLC)	growth (NCI-H522 lung)	growth (A549/ATCC NSCLC)	growth (786-0 renal)	growth (COLO 205 colon)
CC(=O)O[C@H]1CC[C@@]2(C)[C@@H](CC[C@@H]3[C@@H]2CC[C@]2(C)C=C(C=O)C[C@@H]32)C1	73.6%	119%	90.9%	33.3%	103%	76.2%	93.1%	95.3%	102%	95.4%
Nc1nc2c(nnn2C2CC(O)C(CO)O2)c(=O)[nH]1 (stereo not given)	45%	50%	52%	69%	54.3%	43.7%	24.4%	76.2%	50.7%	11.9%
CC(C)OP(=O)(O)c1ncc(-c2ccc(C(F)(F)F)cc2)c(NC2CCCCCC2)n1	62.6%	74.1%	91.1%	70.5%	41.5%	22.8%	48.8%	49.2%	81.6%	61%
Nc1c(C(=O)NC2CCCCC2)sc2nc3c(cc12)C(=O)CCC3	98.7%	95.4%	105%	120%	103%	82.9%	98.6%	84.5%	99.5%	116%
CC(=O)c1ccc(NCn2nc(-c3ccc(Cl)cc3)oc2=S)cc1	104%	106%	110%	69.9%	106%	104%	92%	79.2%	105%	107%
COc1ccc(C2C=C(c3ccc(Cl)c(Cl)c3)N=C3SC(C)=CN32)cc1 (stereo not given)	92.2%	86.5%	98.7%	99.5%	101%	98.7%	77.3%	81.6%	90.7%	104%
Cc1ccc2nc3[nH]c(=O)[nH]c(=O)c3c(N)c2c1	91.9%	100%	73.3%	84.3%	81.2%	76%	83.9%	89%	78.7%	91.2%
COc1ccc(C(=O)c2sc3nc(-c4cccs4)ccc3c2N)cc1OC	74.3%	73%	85%	70.6%	36.1%	-0.708% (active)	24%	35.8%	70.7%	40.9%
COc1cc(CSc2nc3ccc(Cl)cc3c(=O)n2Cc2ccccc2)cc(OC)c1OC	25%	47.9%	47.5%	37.7%	20.5%	71.3%	-0.0842% (active)	42.2%	43.4%	-37.8% (active)
COc1cc2nc(Sc3sc(N)nc3C)n(-c3ccc(Oc4ccccc4)cc3)c(=O)c2cc1OC	90.6%	89.7%	123%	110%	99.5%	79.5%	83.7%	83.3%	80%	76%
O=C1/C(=C/c2ccc(O)cc2)Cc2ccc(Cl)cc21	69.5%	68.1%	84.9%	95.3%	84.4%	77.3%	-38.8% (active)	85.9%	92.2%	120%
Cc1nn2c(/C=C3/C(=O)Nc4ccc(Cl)cc43)c(-c3ccccc3)nc2s1	51.4%	33.4%	12.7%	-19.8% (active)	25.7%	-5.92% (active)	43.6%	24.2%	41.2%	49.7%
COc1cc(C2=Nc3c/c(=C\c4c(O)[nH]c5ccc(Cl)cc45)ccc3=N2)cc(OC)c1OC	2.68% (active)	55.4%	57.2%	-82% (active)	8.64% (active)	-61.5% (active)	24.9%	56.5%	-6.36% (active)	-41.1% (active)
O=C(CCc1ccccc1)N1CCN(C(=O)CCc2ccccc2)CC1	101%	99.3%	95.2%	105%	114%	84.1%	98.3%	99.9%	94.6%	102%
CCNC1(NC#N)CCCCC1	102%	95.6%	113%	109%	113%	85%	123%	91.4%	100%	111%
CC(=O)Nc1ccc2c(c1)C(N1CC3CCC(CC3)C1)c1ccccc1-2 (stereo not given)	90.7%	85%	115%	96.5%	64.3%	64.2%	108%	85.9%	92.5%	68.6%
COc1ccc(-c2csc(NC(=O)CO[N+](=O)[O-])n2)cc1	93.4%	102%	96.1%	101%	94.1%	118%	-39.7% (active)	84.9%	113%	89.1%
CN(C1c2ccccc2Oc2ccccc21)S(=O)(=O)c1cc(Cl)ccc1Cl	69.8%	62.7%	78.4%	48.6%	34.5%	34.8%	3.68% (active)	52.4%	64.1%	53%
O=[N+]([O-])c1ccc(S(=O)(=O)OCCCCOS(=O)(=O)c2ccc([N+](=O)[O-])cc2)cc1	102%	90.1%	112%	98.5%	108%	110%	96.8%	103%	99%	117%
CCc1ccc(Nc2cc(C)nc3nc(C)nn23)cc1	3.75% (active)	62.1%	61.7%	26.8%	-43.3% (active)	-3% (active)	-14.6% (active)	-17.6% (active)	34.8%	-96.4% (active)
Cc1ccc(NS(=O)(=O)c2ccccc2)c(NS(=O)(=O)c2ccccc2)c1	87.1%	105%	109%	86.5%	102%	93.5%	102%	103%	108%	97.5%
Cc1ccc(NC(=O)/C=N/O)cc1C	94.6%	53.2%	102%	92.7%	103%	82.3%	93%	94%	101%	105%
COc1ccc(/C=C2\SC(=S)N(CCCN3CCOCC3)C2=O)c(OC)c1	98.9%	-99.3% (active)	111%	125%	105%	87.1%	79.7%	102%	106%	108%
CN1CCN(c2nc(-c3cccnc3)nc3sc4c(c23)CCCCCC4)CC1	93.7%	93.1%	99.3%	85.5%	98%	-2.98% (active)	103%	91.2%	92.8%	102%
CNCCCNCCCN1C(=O)c2ccc3c4c(ccc(c24)C1=O)C(=O)N(CCCNCc1ccccc1OC)C3=O	-31% (active)	8.88% (active)	1.15% (active)	7.81% (active)	-16.6% (active)	-32.1% (active)	-52.7% (active)	1.84% (active)	10.4%	-72.8% (active)
Cc1cc(OI)c(C(C)C)cc1-c1cc(C(C)C)c(OI)cc1C	94.9%	93.7%	95.9%	84.9%	106%	101%	94.5%	94.3%	103%	114%
C=CCn1c(C)nc2cc(Nc3nc(Nc4ccc5nc(C)n(CC=C)c5c4)c4ccccc4n3)ccc21	-69.2% (active)	-47.1% (active)	-92.2% (active)	-99.5% (active)	-84.2% (active)	-79% (active)	-94.8% (active)	-67.1% (active)	-70.6% (active)	-100% (active)
O=S(=O)(O)C1(O)CCCCC1	93.3%	95.4%	89.5%	81.8%	48%	101%	91.7%	98.9%	102%	96.1%
